# Experiments:
# Test in all cases: DAPPL (digital affinity profiling via proximity ligation, sequencing); 10 mM Tris-HCl pH 7.5, 50 mM NaCl, 1 mM DTT, 4% glycerol, room temperature, 30 min; GST-TFs on glutathione beads, 16-mer random dsDNA library, 0.1% formaldehyde crosslink after washing; high values mean tight binding
# FLI1 = target: T1, FLI1 (Homo sapiens, UniProt Q01543 1-452); conditions: protein: recombinant; tags: N-terminal GST; dsDNA, one strand shown
# T1 sequence: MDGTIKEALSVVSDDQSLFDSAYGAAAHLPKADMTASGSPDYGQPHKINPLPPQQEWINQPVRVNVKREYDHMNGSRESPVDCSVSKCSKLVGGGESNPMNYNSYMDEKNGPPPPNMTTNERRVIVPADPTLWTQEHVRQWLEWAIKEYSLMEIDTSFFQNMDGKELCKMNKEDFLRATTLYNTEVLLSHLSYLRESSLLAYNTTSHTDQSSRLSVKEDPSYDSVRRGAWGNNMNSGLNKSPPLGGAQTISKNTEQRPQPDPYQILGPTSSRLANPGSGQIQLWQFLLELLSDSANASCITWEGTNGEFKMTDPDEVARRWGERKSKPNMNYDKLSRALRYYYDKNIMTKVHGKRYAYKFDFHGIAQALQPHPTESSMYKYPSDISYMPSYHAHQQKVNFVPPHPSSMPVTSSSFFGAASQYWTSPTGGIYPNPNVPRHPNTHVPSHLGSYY
# Outline: (§1)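 GST fusions of human transcription factors were expressed in yeast and captured with glutathione beads. Once given DNA barcodes and pooled alongside a tag-only sample, they were incubated for 30 min at room temperature with 200 nmole of a random double-stranded 16-mer DNA library in Tris/NaCl/DTT/glycerol buffer, then washed, crosslinked (0.1% formaldehyde), proximity-ligated, PCR-amplified and sequenced on an Illumina NextSeq500. The binding signal of each hexamer is its read frequency for a factor divided by its frequency for the tag-only sample.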
# ELK1 = target: T2, ELK1 (Homo sapiens, UniProt P19419 1-428); conditions: protein: recombinant; tags: N-terminal GST; dsDNA, one strand shown
# T2 sequence: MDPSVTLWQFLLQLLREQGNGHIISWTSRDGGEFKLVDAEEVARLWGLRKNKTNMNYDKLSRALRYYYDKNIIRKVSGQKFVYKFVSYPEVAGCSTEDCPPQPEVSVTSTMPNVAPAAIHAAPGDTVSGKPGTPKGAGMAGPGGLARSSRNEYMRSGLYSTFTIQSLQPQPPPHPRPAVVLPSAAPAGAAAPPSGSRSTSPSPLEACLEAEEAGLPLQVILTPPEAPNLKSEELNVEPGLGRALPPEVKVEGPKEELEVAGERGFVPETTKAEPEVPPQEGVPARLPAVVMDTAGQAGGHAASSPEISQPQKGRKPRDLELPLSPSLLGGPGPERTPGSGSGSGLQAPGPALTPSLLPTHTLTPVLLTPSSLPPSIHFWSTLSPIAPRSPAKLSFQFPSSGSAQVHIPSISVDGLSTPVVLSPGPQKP
# Outline: as §1
# GABPA = target: T3, GABPA (Homo sapiens, UniProt Q06546 1-454); conditions: protein: recombinant; tags: N-terminal GST; dsDNA, one strand shown
# T3 sequence: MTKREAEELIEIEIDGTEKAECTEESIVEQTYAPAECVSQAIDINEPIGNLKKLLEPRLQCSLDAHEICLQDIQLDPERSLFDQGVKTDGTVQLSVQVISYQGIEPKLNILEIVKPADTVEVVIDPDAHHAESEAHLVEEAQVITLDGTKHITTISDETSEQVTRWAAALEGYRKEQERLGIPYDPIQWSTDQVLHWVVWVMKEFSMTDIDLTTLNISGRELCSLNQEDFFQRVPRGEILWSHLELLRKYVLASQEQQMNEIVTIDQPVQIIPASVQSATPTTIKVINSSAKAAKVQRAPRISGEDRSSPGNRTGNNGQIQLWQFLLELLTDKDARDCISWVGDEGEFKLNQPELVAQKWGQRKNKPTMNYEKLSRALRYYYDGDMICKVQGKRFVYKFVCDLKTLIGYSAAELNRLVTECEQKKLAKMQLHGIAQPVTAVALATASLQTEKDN
# Outline: as §1
# ERG = target: T4, ERG (Homo sapiens, UniProt P11308 1-479); conditions: protein: recombinant; tags: N-terminal GST; dsDNA, one strand shown
# T4 sequence: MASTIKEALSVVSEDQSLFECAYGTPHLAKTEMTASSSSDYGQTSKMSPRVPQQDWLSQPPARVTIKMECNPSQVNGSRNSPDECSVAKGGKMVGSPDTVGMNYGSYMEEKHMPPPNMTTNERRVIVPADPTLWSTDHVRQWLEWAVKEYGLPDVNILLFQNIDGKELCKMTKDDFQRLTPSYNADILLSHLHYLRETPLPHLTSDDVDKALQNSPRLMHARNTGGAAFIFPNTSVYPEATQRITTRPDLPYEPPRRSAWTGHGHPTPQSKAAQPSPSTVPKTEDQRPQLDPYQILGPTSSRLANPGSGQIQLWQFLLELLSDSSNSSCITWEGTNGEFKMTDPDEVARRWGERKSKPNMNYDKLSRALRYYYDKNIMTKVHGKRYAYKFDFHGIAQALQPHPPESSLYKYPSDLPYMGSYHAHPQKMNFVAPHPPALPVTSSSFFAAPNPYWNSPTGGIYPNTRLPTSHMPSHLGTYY
# Outline: as §1
# ELF1 = ELF1 (Homo sapiens, UniProt P32519 1-619); conditions: protein: recombinant; tags: N-terminal GST; dsDNA, one strand shown
# Outline: as §1
# EHF = target: T5, EHF (Homo sapiens, UniProt Q9NZC4 1-300); conditions: protein: recombinant; tags: N-terminal GST; dsDNA, one strand shown
# T5 sequence: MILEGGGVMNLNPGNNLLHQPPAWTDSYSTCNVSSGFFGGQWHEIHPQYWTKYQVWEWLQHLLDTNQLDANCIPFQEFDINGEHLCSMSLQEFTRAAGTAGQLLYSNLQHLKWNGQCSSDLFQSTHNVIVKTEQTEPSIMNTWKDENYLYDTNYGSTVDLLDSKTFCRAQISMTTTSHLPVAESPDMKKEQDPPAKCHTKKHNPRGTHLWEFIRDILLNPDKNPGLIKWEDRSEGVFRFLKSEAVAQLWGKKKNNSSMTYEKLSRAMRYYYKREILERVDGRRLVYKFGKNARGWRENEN
# Outline: as §1
# SPI1 = SPI1 (Homo sapiens, UniProt P17947 1-270); conditions: protein: recombinant; tags: N-terminal GST; dsDNA, one strand shown
# Outline: as §1
# SPIB = SPIB (Homo sapiens, UniProt Q01892 1-262); conditions: protein: recombinant; tags: N-terminal GST; dsDNA, one strand shown
# Outline: as §1
# ELK3 = target: T6, ELK3 (Homo sapiens, UniProt P41970 1-407); conditions: protein: recombinant; tags: N-terminal GST; dsDNA, one strand shown
# T6 sequence: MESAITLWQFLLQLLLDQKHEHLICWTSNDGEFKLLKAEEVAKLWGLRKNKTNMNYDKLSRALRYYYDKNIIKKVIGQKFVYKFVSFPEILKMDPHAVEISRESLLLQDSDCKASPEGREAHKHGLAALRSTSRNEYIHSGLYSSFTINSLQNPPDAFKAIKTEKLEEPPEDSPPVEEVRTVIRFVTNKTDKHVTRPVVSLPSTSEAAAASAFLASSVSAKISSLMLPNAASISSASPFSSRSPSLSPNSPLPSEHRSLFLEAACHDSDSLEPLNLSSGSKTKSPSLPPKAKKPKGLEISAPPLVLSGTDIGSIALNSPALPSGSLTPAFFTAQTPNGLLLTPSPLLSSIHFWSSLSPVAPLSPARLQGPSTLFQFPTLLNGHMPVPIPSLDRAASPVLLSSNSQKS
# Outline: as §1
# FEV = target: T7, FEV (Homo sapiens, UniProt Q99581 1-238); conditions: protein: recombinant; tags: N-terminal GST; dsDNA, one strand shown
# T7 sequence: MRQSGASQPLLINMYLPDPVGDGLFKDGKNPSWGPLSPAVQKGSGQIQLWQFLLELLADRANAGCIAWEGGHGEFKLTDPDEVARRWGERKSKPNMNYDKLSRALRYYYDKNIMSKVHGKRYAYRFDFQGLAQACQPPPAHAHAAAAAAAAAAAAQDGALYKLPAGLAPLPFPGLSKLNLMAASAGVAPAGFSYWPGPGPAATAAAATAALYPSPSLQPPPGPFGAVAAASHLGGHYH
# Outline: as §1
# ETV5 = ETV5 (Homo sapiens, UniProt P41161 1-510); conditions: protein: recombinant; tags: N-terminal GST; dsDNA, one strand shown
# Outline: as §1
# HSF1 = HSF1 (Homo sapiens, UniProt Q00613 1-529); conditions: protein: recombinant; tags: N-terminal GST; chain copies: 3; dsDNA, one strand shown
# Outline: as §1
# SPIC = target: T8, SPIC (Homo sapiens, UniProt Q8N5J4 1-248); conditions: protein: recombinant; tags: N-terminal GST; dsDNA, one strand shown
# T8 sequence: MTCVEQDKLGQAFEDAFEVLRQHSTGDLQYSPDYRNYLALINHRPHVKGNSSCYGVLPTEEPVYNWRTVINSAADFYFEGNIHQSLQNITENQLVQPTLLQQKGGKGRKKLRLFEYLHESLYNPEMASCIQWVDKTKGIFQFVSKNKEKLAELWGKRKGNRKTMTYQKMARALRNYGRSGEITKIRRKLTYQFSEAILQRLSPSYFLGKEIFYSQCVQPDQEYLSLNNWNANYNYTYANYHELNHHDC
# Outline: as §1
# ELF4 = ELF4 (Homo sapiens, UniProt Q99607 1-663); conditions: protein: recombinant; tags: N-terminal GST; dsDNA, one strand shown
# Outline: as §1
# ELK4 = target: T9, ELK4 (Homo sapiens, UniProt P28324-2 1-405); conditions: protein: recombinant; tags: N-terminal GST; dsDNA, one strand shown
# T9 sequence: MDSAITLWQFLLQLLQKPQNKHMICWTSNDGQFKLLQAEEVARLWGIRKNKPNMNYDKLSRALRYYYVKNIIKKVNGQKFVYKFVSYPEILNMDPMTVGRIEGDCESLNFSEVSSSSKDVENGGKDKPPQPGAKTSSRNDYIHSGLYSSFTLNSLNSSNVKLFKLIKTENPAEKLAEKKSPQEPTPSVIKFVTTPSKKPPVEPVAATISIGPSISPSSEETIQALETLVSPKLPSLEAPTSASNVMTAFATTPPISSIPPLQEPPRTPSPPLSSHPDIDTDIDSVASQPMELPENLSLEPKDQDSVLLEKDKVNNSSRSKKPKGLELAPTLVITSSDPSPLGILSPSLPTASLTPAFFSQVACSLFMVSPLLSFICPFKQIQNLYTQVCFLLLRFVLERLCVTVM
# Outline: as §1
# ETV2 = target: T10, ETV2 (Homo sapiens, UniProt O00321 1-342); conditions: protein: recombinant; tags: N-terminal GST; dsDNA, one strand shown
# T10 sequence: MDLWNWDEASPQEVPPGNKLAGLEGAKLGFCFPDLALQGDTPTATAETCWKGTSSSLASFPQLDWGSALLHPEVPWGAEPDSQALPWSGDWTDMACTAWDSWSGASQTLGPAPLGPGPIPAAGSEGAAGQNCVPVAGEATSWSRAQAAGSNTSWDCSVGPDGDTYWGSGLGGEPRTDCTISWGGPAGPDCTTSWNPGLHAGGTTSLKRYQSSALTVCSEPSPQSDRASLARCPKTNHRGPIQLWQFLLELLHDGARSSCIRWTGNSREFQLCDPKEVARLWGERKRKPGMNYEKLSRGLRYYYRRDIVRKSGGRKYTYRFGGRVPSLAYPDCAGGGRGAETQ
# Outline: as §1
# ELF3 = target: T11, ELF3 (Homo sapiens, UniProt P78545 1-371); conditions: protein: recombinant; tags: N-terminal GST; dsDNA, one strand shown
# T11 sequence: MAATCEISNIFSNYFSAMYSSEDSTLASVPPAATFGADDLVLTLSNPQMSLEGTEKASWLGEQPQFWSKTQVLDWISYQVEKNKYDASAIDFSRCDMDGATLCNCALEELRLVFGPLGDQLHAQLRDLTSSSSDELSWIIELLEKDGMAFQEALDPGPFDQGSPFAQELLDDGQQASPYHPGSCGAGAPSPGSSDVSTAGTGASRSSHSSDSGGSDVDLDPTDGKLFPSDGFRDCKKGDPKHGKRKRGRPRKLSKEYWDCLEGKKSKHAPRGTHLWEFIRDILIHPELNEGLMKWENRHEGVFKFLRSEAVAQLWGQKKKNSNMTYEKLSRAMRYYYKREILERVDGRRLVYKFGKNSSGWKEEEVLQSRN
# Outline: as §1
# CRX = CRX (Homo sapiens, UniProt O43186 1-299); conditions: protein: recombinant; tags: N-terminal GST; dsDNA, one strand shown
# Outline: as §1
# ETV1 = ETV1 (Homo sapiens, UniProt P50549 1-477); conditions: protein: recombinant; tags: N-terminal GST; dsDNA, one strand shown
# Outline: as §1
# CRX, sequence (O43186 whole entry): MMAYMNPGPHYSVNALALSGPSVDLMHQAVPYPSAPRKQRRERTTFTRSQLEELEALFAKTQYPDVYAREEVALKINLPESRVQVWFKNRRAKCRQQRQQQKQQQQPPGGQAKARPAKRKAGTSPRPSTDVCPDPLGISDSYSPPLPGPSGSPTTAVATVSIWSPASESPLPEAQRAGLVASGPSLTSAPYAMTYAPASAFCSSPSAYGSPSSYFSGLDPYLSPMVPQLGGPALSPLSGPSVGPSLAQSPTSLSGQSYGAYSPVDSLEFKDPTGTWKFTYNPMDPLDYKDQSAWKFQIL
# SPIB, sequence (Q01892 whole entry): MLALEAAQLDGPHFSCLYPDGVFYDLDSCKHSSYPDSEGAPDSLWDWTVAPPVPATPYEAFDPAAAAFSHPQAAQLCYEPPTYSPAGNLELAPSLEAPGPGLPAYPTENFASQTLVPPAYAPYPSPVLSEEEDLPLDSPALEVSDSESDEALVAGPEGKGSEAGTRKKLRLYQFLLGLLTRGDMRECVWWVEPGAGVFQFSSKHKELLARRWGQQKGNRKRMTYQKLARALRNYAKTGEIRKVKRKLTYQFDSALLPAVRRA
# ETV1, sequence (P50549 whole entry): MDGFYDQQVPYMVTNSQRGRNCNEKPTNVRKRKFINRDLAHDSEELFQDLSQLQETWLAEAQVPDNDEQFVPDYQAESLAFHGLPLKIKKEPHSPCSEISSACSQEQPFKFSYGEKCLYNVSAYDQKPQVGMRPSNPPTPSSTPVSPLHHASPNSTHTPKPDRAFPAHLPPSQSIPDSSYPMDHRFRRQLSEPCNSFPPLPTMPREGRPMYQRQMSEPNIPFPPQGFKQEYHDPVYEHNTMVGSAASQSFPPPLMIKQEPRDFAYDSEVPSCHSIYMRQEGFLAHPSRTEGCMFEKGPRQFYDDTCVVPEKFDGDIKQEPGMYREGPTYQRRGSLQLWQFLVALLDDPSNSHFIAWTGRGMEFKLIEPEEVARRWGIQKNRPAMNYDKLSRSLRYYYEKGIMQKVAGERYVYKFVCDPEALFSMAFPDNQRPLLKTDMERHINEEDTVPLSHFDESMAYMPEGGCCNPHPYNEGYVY
# HSF1, sequence (Q00613 whole entry): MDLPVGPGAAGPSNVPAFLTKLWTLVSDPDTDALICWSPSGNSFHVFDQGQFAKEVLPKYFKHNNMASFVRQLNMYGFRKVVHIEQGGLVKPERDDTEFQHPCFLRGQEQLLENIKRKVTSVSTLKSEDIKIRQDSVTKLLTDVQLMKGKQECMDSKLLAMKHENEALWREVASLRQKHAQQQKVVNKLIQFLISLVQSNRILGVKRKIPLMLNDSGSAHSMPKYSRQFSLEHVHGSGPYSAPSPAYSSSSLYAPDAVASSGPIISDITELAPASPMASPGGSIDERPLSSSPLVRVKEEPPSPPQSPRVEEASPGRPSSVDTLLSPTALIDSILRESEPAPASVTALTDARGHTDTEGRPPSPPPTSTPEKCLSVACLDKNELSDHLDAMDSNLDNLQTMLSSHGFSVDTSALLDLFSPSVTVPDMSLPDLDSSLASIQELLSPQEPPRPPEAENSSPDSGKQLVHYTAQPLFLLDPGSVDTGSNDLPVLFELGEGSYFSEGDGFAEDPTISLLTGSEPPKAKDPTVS
# ELF1, sequence (P32519 whole entry): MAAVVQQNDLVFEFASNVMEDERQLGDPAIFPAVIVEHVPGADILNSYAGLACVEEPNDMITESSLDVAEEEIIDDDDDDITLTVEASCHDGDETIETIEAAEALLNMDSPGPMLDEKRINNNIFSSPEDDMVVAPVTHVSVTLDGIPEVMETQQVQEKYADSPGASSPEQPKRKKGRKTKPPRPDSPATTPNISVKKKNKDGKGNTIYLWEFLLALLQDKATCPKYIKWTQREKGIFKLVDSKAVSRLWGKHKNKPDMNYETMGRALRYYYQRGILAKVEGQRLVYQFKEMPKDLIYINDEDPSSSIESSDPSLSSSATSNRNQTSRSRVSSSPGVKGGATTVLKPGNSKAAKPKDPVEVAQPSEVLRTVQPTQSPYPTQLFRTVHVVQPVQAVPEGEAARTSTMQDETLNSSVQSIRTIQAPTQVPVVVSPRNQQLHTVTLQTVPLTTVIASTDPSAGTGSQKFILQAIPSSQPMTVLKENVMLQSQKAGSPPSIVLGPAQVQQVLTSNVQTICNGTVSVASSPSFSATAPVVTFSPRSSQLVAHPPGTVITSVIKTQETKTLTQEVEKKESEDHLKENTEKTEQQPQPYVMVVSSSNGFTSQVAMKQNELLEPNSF
# ETV5, sequence (P41161 whole entry): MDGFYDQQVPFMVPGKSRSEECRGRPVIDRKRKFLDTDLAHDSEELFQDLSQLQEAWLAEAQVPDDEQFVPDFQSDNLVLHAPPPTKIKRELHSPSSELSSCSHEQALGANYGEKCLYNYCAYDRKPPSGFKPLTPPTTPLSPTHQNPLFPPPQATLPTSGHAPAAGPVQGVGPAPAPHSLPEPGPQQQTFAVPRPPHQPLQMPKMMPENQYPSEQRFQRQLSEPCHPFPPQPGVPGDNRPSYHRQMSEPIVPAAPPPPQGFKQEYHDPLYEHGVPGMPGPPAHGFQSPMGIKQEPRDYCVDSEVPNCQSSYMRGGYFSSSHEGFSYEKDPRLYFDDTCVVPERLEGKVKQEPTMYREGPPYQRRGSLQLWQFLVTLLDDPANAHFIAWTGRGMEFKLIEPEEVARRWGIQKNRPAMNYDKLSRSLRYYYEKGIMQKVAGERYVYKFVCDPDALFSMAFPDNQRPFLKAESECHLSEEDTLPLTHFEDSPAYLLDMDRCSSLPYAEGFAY
# ELF4, sequence (Q99607 whole entry): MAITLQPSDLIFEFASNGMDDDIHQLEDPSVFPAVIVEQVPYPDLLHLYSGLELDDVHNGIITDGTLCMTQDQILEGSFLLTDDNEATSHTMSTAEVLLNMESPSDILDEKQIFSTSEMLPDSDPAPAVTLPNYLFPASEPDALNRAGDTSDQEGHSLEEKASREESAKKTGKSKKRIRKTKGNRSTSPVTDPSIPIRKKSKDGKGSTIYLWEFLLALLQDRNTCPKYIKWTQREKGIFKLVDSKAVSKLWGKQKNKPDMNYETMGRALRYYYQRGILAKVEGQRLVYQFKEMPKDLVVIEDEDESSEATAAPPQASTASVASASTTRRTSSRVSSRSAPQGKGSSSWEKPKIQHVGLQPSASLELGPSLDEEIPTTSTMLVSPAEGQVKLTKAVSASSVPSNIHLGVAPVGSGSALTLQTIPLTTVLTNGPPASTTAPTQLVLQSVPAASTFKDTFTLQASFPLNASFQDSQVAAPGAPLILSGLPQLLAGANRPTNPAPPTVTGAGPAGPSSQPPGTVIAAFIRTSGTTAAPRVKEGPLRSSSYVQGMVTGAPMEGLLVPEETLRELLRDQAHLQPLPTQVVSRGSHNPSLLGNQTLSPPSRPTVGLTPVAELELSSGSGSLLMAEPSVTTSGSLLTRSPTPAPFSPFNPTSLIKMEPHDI
sequence,measurement,setting,value
TTTGGA,binding signal,FLI1,"1.15 fold enrichment (6-mer frequency, TF over GST control)"
same,binding signal,ELK1,"1.14 fold enrichment (6-mer frequency, TF over GST control)"
same,binding signal,GABPA,"1.24 fold enrichment (6-mer frequency, TF over GST control)"
same,binding signal,ERG,"1.11 fold enrichment (6-mer frequency, TF over GST control)"
same,binding signal,ELF1,"1.18 fold enrichment (6-mer frequency, TF over GST control)"
same,binding signal,EHF,"1.09 fold enrichment (6-mer frequency, TF over GST control)"
same,binding signal,SPI1,"1.19 fold enrichment (6-mer frequency, TF over GST control)"
same,binding signal,SPIB,"1.22 fold enrichment (6-mer frequency, TF over GST control)"
same,binding signal,ELK3,"1.14 fold enrichment (6-mer frequency, TF over GST control)"
same,binding signal,FEV,"1.2 fold enrichment (6-mer frequency, TF over GST control)"
same,binding signal,ETV5,"1.21 fold enrichment (6-mer frequency, TF over GST control)"
same,binding signal,HSF1,"1.48 fold enrichment (6-mer frequency, TF over GST control)"
same,binding signal,SPIC,"1.28 fold enrichment (6-mer frequency, TF over GST control)"
same,binding signal,ELF4,"1.12 fold enrichment (6-mer frequency, TF over GST control)"
same,binding signal,ELK4,"1.14 fold enrichment (6-mer frequency, TF over GST control)"
same,binding signal,ETV2,"1.22 fold enrichment (6-mer frequency, TF over GST control)"
same,binding signal,ELF3,"1.13 fold enrichment (6-mer frequency, TF over GST control)"
same,binding signal,CRX,"1.48 fold enrichment (6-mer frequency, TF over GST control)"
same,binding signal,ETV1,"1.24 fold enrichment (6-mer frequency, TF over GST control)"

# — article PMC7862700, “An all-to-all approach to the identification of sequence-specific readers for epigenetic DNA modifications on cytosine”
